Reference: the supplement of paper PMC10646978
± gives the standard deviation.

How the values were obtained:
Conditions in all cases: modulator concentration 10 µM
[1] = test system: RAW-Dual (murine macrophage reporter line); test: NF-kB reporter (SEAP) activity fold change vs agonist alone; higher = enhanced NF-kB activity
How it was run: (§1)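 Overnight stimulation with a PRR agonist followed pre-incubation for 1 hour at 37 °C with compound at 10 μM final. This was done in RAW-Dual murine macrophage reporter cells seeded at 50 000 per well in 384-well plates. NF-κB (SEAP, QUANTI-Blue absorbance at 620 nm) and IRF (Lucia luciferase, QUANTI-Luc luminescence) were read from the supernatant. Each reporter's fold change relative to the mean agonist-only control on the same plate was averaged over replicate plates.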

[2] = test system: RAW-Dual (murine macrophage reporter line); test: IRF reporter (Lucia luciferase) activity fold change vs agonist alone; higher = enhanced IRF activity
How it was run: as §1

[3] = test system: RAW-Dual (murine macrophage reporter line); test: viability score (confluency relative to resting cells, overnight) (fraction); higher = more viable, active = viable (0.7 or more)
How it was run: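 Compound was added at a final 10 μM to RAW-Dual macrophages in 384-well plates and left overnight. Confluency was imaged with IncuCyte, and two masks were generated in IncuCyte software over all imaged wells. Each viability score is confluency relative to resting cells, and a compound met the cutoff only when both masks were above 70% of resting cells.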

[4] = agonist: CpG ODN 1826 0.5 ug/mL

SMILES	NF-kB reporter [1, 4]	NF-kB reporter ([1]; agonist: LPS 0.1 ug/mL)	NF-kB reporter ([1]; agonist: MPLA […])	IRF reporter ([2]; agonist: 3'3'-cGAMP 10 ug/mL)	IRF reporter ([2]; agonist: LPS 0.1 ug/mL)	IRF reporter ([2]; agonist: MPLA […])	viability score [3]
CC(=O)N1CCC(C(=O)NCc2cccnc2-c2cnn(C)c2)CC1	1.02 ± 0.11	1.06 ± 0.11	0.903 ± 0.099	1.04 ± 0.095	1.18 ± 0.074	1.15 ± 0.25	0.995 (active)
O=C(CCCCCl)NN1c2ccccc2CCc2ccccc21	1.18 ± 0.19	0.984 ± 0.11	1.09 ± 0.084	0.835 ± 0.022	1.18 ± 0.14	1.25 ± 0.29	1.01 (active)
COCCN1CCC(NC(=O)c2cccc3ccccc23)CC1	1.16 ± 0.099	1.06 ± 0.096	0.958 ± 0.039	0.992 ± 0.083	1.02 ± 0.072	1.04 ± 0.12	0.998 (active)
COC(=O)c1ccc(CN2CCc3ccccc3C2)cc1	0.82 ± 0.089	1.17 ± 0.08	1.3 ± 0.059	0.832 ± 0.052	0.974 ± 0.1	1.5 ± 0.36	0.938 (active)
O=C(Cn1c(=O)oc2ccccc21)N1Cc2cncnc2C1	0.853 ± 0.24	1.04 ± 0.052	0.988 ± 0.065	0.921 ± 0.042	0.991 ± 0.15	0.991 ± 0.12	0.998 (active)
COC(CNC(=O)COc1cccc2c1OC(C)(C)C2)c1ccc(Cl)s1 (configuration not stated)	0.539 ± 0.028	1.19 ± 0.1	0.998 ± 0.043	0.873 ± 0.046	0.883 ± 0.06	1.14 ± 0.34	0.939 (active)
Cc1ccc(-c2ncc(Cl)cc2-c2ccc(S(C)(=O)=O)cc2)cn1	1.03 ± 0.17	1.15 ± 0.33	0.973 ± 0.054	1.05 ± 0.038	1.29 ± 0.4	1.37 ± 0.1	1 (active)
CC(C)CCn1c(COc2ccccc2)nc2ccccc21	0.892 ± 0.067	1.02 ± 0.078	0.995 ± 0.028	0.914 ± 0.033	1.04 ± 0.048	1.09 ± 0.1	0.999 (active)
CCN(CC)C(=O)/C(C#N)=C/c1cc(O)c(O)c([N+](=O)[O-])c1	1.23 ± 0.23	1.08 ± 0.45	0.864 ± 0.055	0.905 ± 0.035	1.22 ± 0.43	1.11 ± 0.095	0.992 (active)
CC(CN1c2ccccc2Sc2ccccc21)N(C)C.Cl (configuration not stated)	0.789 ± 0.11	1.17 ± 0.29	0.96 ± 0.055	0.336 ± 0.024	1.16 ± 0.42	1.15 ± 0.091	0.389 (inactive)
CC(C)C(C(=O)Nc1ccc(F)cc1)N1C(=O)c2ccccc2C1=O (configuration not stated)	0.911 ± 0.079	1.06 ± 0.086	0.935 ± 0.077	0.957 ± 0.033	1.09 ± 0.15	0.943 ± 0.058	1.02 (active)
COc1cc2nc(N3CCN(C(=O)C4COc5ccccc5O4)CC3)nc(N)c2cc1OC.CS(=O)(=O)O (configuration not stated)	0.103 ± 0.014	1.29 ± 0.2	1.2 ± 0.082	0.273 ± 0.017	1.44 ± 0.33	1.97 ± 0.15	0.914 (active)
O=C(C=Cc1ccccc1)NC(NC(=S)Nc1ccc(Cl)cc1)C(Cl)(Cl)Cl (configuration not stated)	1.16 ± 0.11	0.783 ± 0.11	5.38 ± 0.2	0.404 ± 0.07	0.804 ± 0.036	1.74 ± 0.19	0.166 (inactive)
COc1ccc(N(CC(=O)Nc2ccc3ccccc3c2)S(C)(=O)=O)cc1OC	0.921 ± 0.074	1.06 ± 0.06	0.883 ± 0.054	0.907 ± 0.025	1.43 ± 0.18	1.06 ± 0.14	1.01 (active)
COc1ccc(N(CC(=O)N(C)Cc2ccccc2)S(C)(=O)=O)cc1OC	1.08 ± 0.086	1.02 ± 0.083	1.05 ± 0.08	1.03 ± 0.026	1.45 ± 0.21	1.1 ± 0.18	1.01 (active)
CCC1(C)CC(CCN)(c2ccc(C)cc2)CCO1 (configuration not stated)	0.826 ± 0.053	1.02 ± 0.08	0.992 ± 0.047	0.822 ± 0.048	0.904 ± 0.06	0.843 ± 0.083	0.962 (active)
CCOC(=O)C1C(=O)NC(SCC(N)=O)=C(C#N)C1c1ccccc1OCC (configuration not stated)	0.936 ± 0.052	0.994 ± 0.063	0.926 ± 0.07	1 ± 0.072	1.25 ± 0.083	1.03 ± 0.098	1 (active)
COc1ccc(-c2cc(=O)c3c(O)cc(O)cc3o2)cc1O	1.38 ± 0.11	1.15 ± 0.056	1.3 ± 0.04	0.641 ± 0.036	0.426 ± 0.076	0.356 ± 0.063	0.985 (active)
CCOC(=O)c1cc(-c2ccccc2)sc1NC(=O)C(C)(C)C	0.798 ± 0.068	0.907 ± 0.055	1.2 ± 0.17	0.945 ± 0.055	1.3 ± 0.093	1.44 ± 0.17	1.02 (active)
Cl.Cl.O=C(O)COCCN1CCN(C(c2ccccc2)c2ccc(Cl)cc2)CC1 (configuration not stated)	0.906 ± 0.15	0.996 ± 0.29	0.892 ± 0.05	0.942 ± 0.029	1.17 ± 0.39	1.14 ± 0.11	0.987 (active)
Cc1ccc(Nc2cc(N3CCCCC3)c(N)c3c2C(=O)c2ccccc2C3=O)cc1	1.26 ± 0.23	1.09 ± 0.067	0.964 ± 0.12	1 ± 0.057	1.56 ± 0.21	1.12 ± 0.12	0.996 (active)
COc1ccc2oc(=O)c(C(=O)Nc3ccc(C(=O)O)cc3)cc2c1	0.909 ± 0.054	1.02 ± 0.1	0.953 ± 0.08	1.08 ± 0.035	1.17 ± 0.11	0.959 ± 0.13	0.987 (active)
Cc1cc(OC2CN(C(=O)CSCc3ccccc3)C2)cc(=O)n1C1CC1	1.12 ± 0.056	1.07 ± 0.085	0.994 ± 0.05	0.658 ± 0.034	0.986 ± 0.086	1.11 ± 0.31	1 (active)
C[C@H](Cc1cc2c(c(C(N)=O)c1)N(CCCO)CC2)NCCOc1ccccc1OCC(F)(F)F	1.2 ± 0.2	1.09 ± 0.29	1.03 ± 0.057	0.732 ± 0.058	1.05 ± 0.26	0.893 ± 0.2	0.998 (active)
COC(=O)C1=C(C)NC(C)=C(C(=O)OCCN2CCN(C(c3ccccc3)c3ccccc3)CC2)C1c1cccc([N+](=O)[O-])c1 (configuration not stated)	0.231 ± 0.038	0.631 ± 0.07	0.89 ± 0.051	0.138 ± 0.0049	0.949 ± 0.11	1.1 ± 0.11	0.966 (active)
CS(=O)(=O)N1CCCCC1C(=O)N(CC1CCCO1)c1nc2c(F)cccc2s1 (configuration not stated)	0.814 ± 0.072	1.02 ± 0.1	0.773 ± 0.054	1.24 ± 0.078	1.19 ± 0.077	1.23 ± 0.16	0.966 (active)
